These results are taken from PubChem BioAssay (EPA / NIEHS).

Calls of active or inactive are those of the source. The calls were made as follows: active = hit-call score of the fitted dose curve at least 0.9, where 1 is the maximum; inactive = score below 0.9.

As a reminder, the AC50 is the midpoint of the concentration-response curve, whichever way the signal moves.

The nature of this experiment: ATG_CMV_CIS: Attagene CIS-FACTORIAL HepG2 Assay for human CMV (Internal Marker) (AID 2282928).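 Also: endpoint acts as a background internal control marker rather than a target.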 The settings on record: HepG2 CMV promoter reporter, transcription factor profiling; actives raise or lower the signal. As for the experimental part: ATG_CIS is a cell-based, multiplexed-readout assay that uses HepG2, a human liver cell line, with measurements taken at 24 hours after chemical dosing in a 24-well plate.ATG_CMV_CIS is one of 52 assay component(s) measured or calculated from the ATG_CIS assay. It is designed to make measurements of mRNA induction, a form of inducible reporter, as detected with fluorescence intensity signals by Reverse transcription polymerase chain reaction (RT-PCR) and Capillary electrophoresis technology.Data from the assay component ATG_CMV_CIS was analyzed into 1 assay endpoint. This assay endpoint, ATG_CMV_CIS, was analyzed with bidirectional fitting relative to DMSO as the negative control and baseline of activity. Using a type of inducible reporter, measures of mRNA for gain or loss-of-signal activity can be used to understand the background control at the transcription factor-level as they relate to the gene . Furthermore, this assay endpoint can be referred to as a secondary readout, because this assay has produced multiple assay endpoints where this one serves a background control function. To generalize the intended target to other relatable targets, this assay endpoint is annotated to the background measurement intended target family, where the subfamily is internal marker.
Human liver HepG2 cells are transiently transfected with multiple reporter transcription units (MRTUs) in 6-well plates using FuGene 6 reagent (Roche; 3 ml FuGene/1 mg DNA). The MRTU constructs are regulated by a cis-regulating element (promoter). […] A major difference between the CIS and TRANS system is that in CIS activities of endogenous TFs are measured, whereas the TRANS assay evaluates changes in activities of exogenous, chimeric NR-Gal4 proteins. […] At the end of 24 hour incubation, total RNA was isolated using TriZol reagent (Invitrogen). The isolated RNA is then reverse-transcribed using oligo(dT) primer and Mo-MLV reverse transcriptase (Invitrogen) with DNAse I (Ambion) treatment for 30 min. The one-tenth of the produced cDNA was amplified by PCR using Taq DNA polymerase (Invitrogen) and two reporter sequence-specific primers. The PCR products were fluorescently labeled by primer extension with 6-arboxyfluorescein (6-FAM) 5'-labeled reporter sequence-specific primer (2 min at 95 C, 20 s at 68 C and 10 min at 72 C) and these products were digested with 5U of HpaI (New England Biolabs) for 2h at 37 C. The fragments were purified using Qiaquick PCR columns (Qiagen), analyzed on an ABI 3130xL genetic analyzer (Applied Biosystems) with peak positions identified by using a set of X-rhodamine (ROX)-labeled MapMarker1000 molecular weight standards (BioVentures). The raw capillary electrophoresis data was processed using Attagraph software (Attagene).
For the molecule `FC(F)(F)C(F)(F)CNCC(F)(F)C(F)(F)F`, the molecule was called inactive. In the case of `Cc1ccc(S(=O)(=O)NCl)cc1`, the call was inactive. Consider `CCCCOc1ccc(N)cc1`, for which the molecule was classed as inactive. As for `C=CC(=O)OCC(F)(F)C(F)(F)C(F)(F)C(F)(F)COC(=O)C=C`, the AC50 is 58.1 µM (active). As to `FC(F)(F)C(F)(F)C(F)(F)CI`, the call was inactive.

As to `COC(OC(C)=O)c1ccccc1` (stereo not given), the outcome was inactive. The same measure, in the same setting: as for `O=C(Cl)C(F)(F)C(F)(F)C(F)(F)C(F)(F)C(F)(F)C(F)(F)C(F)(F)C(F)(F)F`, the entry is “inactive”; as for `CC/C=C\CCOC(C)=O`, “inactive”; as for `O=C(O)C(F)(F)C(F)(F)C(F)(F)C(F)(F)C(F)(F)C(F)(F)C(F)(F)C(F)(F)C(F)(F)C(F)(F)C(F)(F)C(F)(F)C(F)(F)F`, “inactive”. Consider `C(=C(c1ccccc1)c1ccccc1)c1ccccc1`, for which the AC50 is 30 µM (active). With `CCc1ccc(C(c2ccc(CC)cc2)C(Cl)Cl)cc1`, the AC50 was 100 µM (active).

With `CCO[Si](CCC(F)(F)C(F)(F)C(F)(F)C(F)(F)C(F)(F)C(F)(F)F)(OCC)OCC`, the molecule was called inactive. Still for that read-out and setting: as for `FC(F)(F)C(F)(F)C(F)(F)C(F)(F)C(F)(F)C(F)(F)C(F)(F)I`, the entry is “inactive”; as for `CCN(Cc1cccc(S(=O)(=O)O)c1)c1ccc(C(=C2C=CC(=[N+](CC)Cc3cccc(S(=O)(=O)O)c3)C=C2)c2ccc(O)cc2S(=O)(=O)[O-])cc1`, “inactive”. On the same count and under the same terms, with `O=S(=O)(OCCOC(F)(F)F)C(F)(F)F` the entry was “inactive”.

In the case of `CC(Cc1ccc(O)c(O)c1)C(C)Cc1ccc(O)c(O)c1` (stereo not given), the molecule was classed as inactive.

Turning to `FC(F)(F)C(F)(F)C(F)(F)C(F)(F)CCI`, the molecule was classed as inactive.

As for `FC(F)(F)C(F)(F)C(F)(F)C(F)(F)C(F)(F)C(F)(F)C(F)(F)Br`, the molecule was called inactive. In the case of `C#C[C@]1(O)CC[C@H]2[C@@H]3CCc4cc(OC)ccc4[C@H]3CC[C@@]21C`, the AC50 is 48.2 µM (active).

Consider `N=C(N)C(F)(F)C(F)(F)C(F)(F)C(F)(F)C(F)(F)C(F)(F)C(F)(F)F`, for which the call was inactive.

In the case of `c1ccc(-c2ccccc2-c2ccccc2)cc1`, the AC50 was 29.8 µM (active).

`C=CC/C=C/C/C=C/C/C=C/C`: the outcome was inactive. With `C1COCCN1`, the result was inactive. On the same count and under the same terms, as for `CCCCNc1ccccc1`, the entry is “inactive”. Still for that read-out and setting: as for `COC(=O)CCC(F)(F)C(F)(F)C(F)(F)C(F)(F)F`, the entry is “inactive”; as for `NC(=O)C(F)(F)C(F)(F)C(F)(F)C(F)(F)F`, “inactive”. On the same count and under the same terms, as for `CC(CCl)OP(=O)(OC(C)CCl)OC(C)CCl` (stereo not given), the entry is “inactive”. As for `CCCCCCCCCCCCCCCC[N+](C)(C)Cc1ccccc1`, the AC50 was 44.8 µM (active). Still for that read-out and setting: as for `c1ccc(B(c2ccccc2)c2ccccc2)cc1`, the figure is 71 µM (active). In the case of `CCc1c(Br)c(Br)c(Br)c(Br)c1Br`, the outcome was inactive. On the same count and under the same terms, with `C=C(C)C(=O)OCCC(F)(F)C(F)(F)C(F)(F)C(F)(F)C(F)(C(F)(F)F)C(F)(F)F` the entry was “inactive”; with `CO[Si](OC)(c1ccccc1)c1ccccc1`, “inactive”. On the same count and under the same terms, as for `OCC(F)(F)C(F)(F)C(F)(F)C(F)F`, the entry is “inactive”; as for `CCCCCC=O`, “inactive”; as for `CC(C)=CCCC(C)CCOC(=O)C(C)C` (stereo not given), “inactive”.

As to `CCCCCCCOC(=O)c1ccccc1C(=O)OCCCCCCC`, the result was inactive. Same read-out and setting: as for `O=S(=O)(OCC(F)F)C(F)(F)F`, the entry is “inactive”; as for `OCC(F)(F)C(F)(F)C(F)(F)F`, “inactive”; as for `O=C(C=Cc1ccccc1)OCC=Cc1ccccc1`, “inactive”.

For `CS(C)(=O)=O`, the result was inactive.
